# Screening data (PubChem)
# Pf Dd2 inh – inhibitors of Plasmodium falciparum Dd2 growth. P. falciparum Dd2 growth, SYBR Green, 72 h. 120,000 compounds, 4.3% hits. Potency, µM (highest dose often 28.9 µM), inactives show at the highest dose activity, negative = inhibition, usual class: inhibitors; active means well fitted inhibition curve with a large enough effect;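 further: plate controls were DMSO vehicle for no effect and reference drug for full effect; nearly all actives have a fitted effect of over 65% in size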
#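 Infected erythrocytes (Dd2, 0.3% parasitemia, 2.5% hematocrit final) are added to compound in RPMI-1640/Albumax II medium, grown 72 h at 37C in low oxygen, then lysed with saponin/Triton-X containing SYBR Green and read by fluorescence.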
# Active calls of the source: *; i = inactive; ! = a repeat was not active; [ ] = remark or other dose. This is one part of a sample in which hits are shown more often than they occur. Potency means the concentration at half of the fitted maximal effect.
SMILES,Pf Dd2 inh
O=C1NCCCCCN(C(=O)CCCc2ccccc2)[C@H]2CCCC[C@@H]12,-25%
Cc1cc(Cl)ccc1-n1nc(C)c([C@@H]2C=C[C@@H](NC(=O)c3ccc(N(C)C)cc3)C2)c1C,10µM*
COCC1CN(C(C)=O)CC12CCN(Cc1cccc(OC)c1)CC2 (stereo not given),i
O=C(Cc1ccc(F)cc1)N1CCC(c2nn(-c3ccccc3)c(=O)[nH]2)CC1,i
Cc1ccc(CNC(=O)c2c[nH]c3ccc(S(=O)(=O)N4CCOCC4)cc3c2=O)cc1,-22%
O=c1cc(CN2CCCC(CCc3ccccc3C(F)(F)F)C2)[nH]c(=O)[nH]1 (stereo not given),-12%
COc1cccc(-c2cc(-c3ccncc3)c3cncn3c2)c1OC,10µM*
O=C(c1ccsc1)N1CCN(C(=O)c2nnn3c2COC(c2ccccc2)C3)CC1 (stereo not given),-3%
Nc1c(C(=O)Nc2ccccc2)sc2nc3c(cc12)CN(Cc1ccccc1)CC3,-12%
CC[C@H]1CN2CC[C@H]1C[C@@H]2CNC(=O)CC(C)(C)CC(=O)O,5%[44.1 µM]
Cc1ncsc1CN1CCCC(c2[nH]ccc2C(N)=O)C1 (stereo not given),-16%
COCCNC(=O)[C@@H]1C[C@H](Oc2ccccc2)CN1C(=O)c1cnccn1,8%
Cc1ccccc1NC(=O)N1CCC(N(CCC(C)C)C2CCOCC2)CC1,i
CCS(=O)(=O)N[C@H](Cc1ccccc1)C(=O)N1CCOCCNC(=O)CC1,9%
CN1C(=O)CC[C@]2(C(=O)NC3CC3)CCCC[C@@H]12,i
CN(C)[C@@H]1CN(Cc2ccc(C#N)cc2)C[C@H]1CO,8%
Cc1ccc(NC(=O)c2nnn(Cc3ccccc3)c2N)cc1C,6%
Cc1nc(C)c(C(=O)N2CCCN(S(C)(=O)=O)C(c3ccccc3)CC(=O)NCC2)s1 (stereo not given),12%
O=C1N(CCc2ccccc2)c2ccccc2C12CCN([S+](=O)([O-])c1cccs1)C2 (stereo not given),7.9µM*!
O=C(NCc1ccccc1)N1CCCC(Cc2nncn2-c2ccccc2)C1 (stereo not given),-8%
Cc1cccc(CC(=O)N2CCC(c3nn(C)c4c3COCC4)CC2)c1,i[5.79 µM]
Cc1ccc(-c2cc3c(n2-c2ccccc2F)CC(C)(C)CC3=O)cc1,-4%
Cc1csc(C(C)N(C)C(=O)c2cc(Cn3nc(C)cc3C)[nH]n2)n1 (stereo not given),-2%
COc1ccc(OC)c(NC(=O)c2cnc(N3CCCC3)nc2C)c1,26%
Cc1ccc(Cn2c(=O)n(Cc3ccc(C(=O)NC4CCN(Cc5ccccc5)CC4)cc3)c(=O)c3ccccc32)cc1,7%
SMILES,Pf Dd2 inh
c1cncc(-c2ccnc(NCCc3csc(-c4ccncc4)n3)n2)c1,-7%
CCn1cc(CN2CCN(C(=O)c3sccc3C)CC2)ccc1=O,14%
COc1ncccc1C(=O)N1CCc2onc(-c3cccc4ccccc34)c2C1,-20%
CCc1ccc(NC(=O)C2CCCN(S(=O)(=O)c3cccc4cccnc34)C2)cc1 (stereo not given),14µM*
c1coc(-c2nc3ccccn3c2Nc2ccc3c(c2)OCCO3)c1,i
CC(=O)NC[C@H]1OC[C@@H](NC2CCCCC2)[C@@H]1O,21%[44.1 µM]
CCOc1ccc(-c2nc(C3CC(=O)N(c4ccc(F)cc4)C3)no2)cc1OCC (stereo not given),-5%
CCOc1ccc(NC(=O)CC2CCCN(c3cnn(CCOC)c(=O)c3)C2)cc1 (stereo not given),-14%
Cc1cccnc1CNC[C@H]1O[C@@H]2C[C@@H](CC(=O)NCc3nccn3C)O[C@@H]2[C@@H]1O,36%[44.1 µM]
C[S+](=O)([O-])N1CCCC2(Cc3ccccc3CN2C(=O)C2CCCC2)C1 (stereo not given),-2%
NC(=O)C1CCN(C(=O)C2c3ccccc3C(=O)N(c3ccccc3)C23CCCCC3)CC1 (stereo not given),-3%
COc1ccc(Cl)cc1C(=O)N1CCC(c2n[nH]c(=O)n2-c2ccccc2)CC1,-22%
Cc1cc2cc(-c3c(C)noc3C)nc(N3CCCC3)c2o1,-12%[44.1 µM]
O=C(Nc1c(C(=O)N2CCN(c3ccccc3F)CC2)oc2ccccc12)c1ccco1,4%
OC1(c2csc(CN3CCN(c4ccccn4)CC3)n2)CCN(CC2CCCCC2)CC1,-8%
COc1ccc(Cn2c(C(=O)O)c(CNCc3ccc(OC)cc3OC)c3ccc(C)cc32)cc1,6.3µM*
CC(=O)NCCCC(=O)N1CCC2(CC1)CN(C(=O)N(C)C)Cc1ccccc1O2,-1%
COc1ccc(C)cc1NC(=O)CC1CCCN(c2cn[nH]c(=O)c2)C1 (stereo not given),-23%
CCn1nccc1C(=O)NCCC1CCN(C(=O)Nc2cccc(C)c2)CC1,-14%
COc1ccc(N2CCN(C(=O)CCc3ccnc(N4CCOCC4)c3)CC2)cc1,-1%
CCOc1ccc(NC(=O)c2cnn3c2NC(c2ccccc2)=CC3c2cccc(OC)c2OC)cc1 (stereo not given),2.5µM*
CCOC(=O)c1ccc(NC(=O)CC2Nc3cc(C)c(C)cc3NC2=O)cc1 (stereo not given),4µM*
COc1cc(C)c2c(c1C)C[C@H]([C@H](C)C(=O)NC1CCCC1)CC2,i
COc1ccc(NC(=O)CSc2cn(CCNC(=O)c3ccc(OC)cc3)c3ccccc23)cc1,-12%
CCn1cc(CN2CCC(N3C(=O)C4(CCCC4)C3c3ccccc3)CC2)cn1 (stereo not given),1.6µM*
SMILES,Pf Dd2 inh
COc1ccc(-c2ccnc(N[C@H]3CO[C@H]4[C@@H]3OC[C@@H]4NS(=O)(=O)c3ccccc3C#N)n2)cc1,-10%
COc1ccc(NC(=O)c2c(C)oc3ccc(O)c(CN4CCCCCC4)c23)cc1Cl,0.35µM*
COc1ccc(C)cc1NC(=O)C(=O)NCC1(c2ccccc2)CCCC1,15%
NC(=O)NCCN1CCCC(N2CCN(c3cccc(C(F)(F)F)c3)CC2)C1 (stereo not given),-10%
O=C(NCCc1ccccn1)c1ccnc(-c2nnc3ccc(N4CCOCC4)nn23)c1,i
COCCCNC(=O)c1cc2c(=O)[nH]c(C)cn2n1,21%
COCCNC(=O)[C@H]1C[C@H](Oc2ccccc2)CN1C(=O)CC1CCCC1,-18%
NC(=O)CNC(=O)C1=C[C@@H](NC(=O)Cc2cccs2)[C@@H](O)[C@H](O)C1,0%[44.1 µM]
Cc1cc(C)cc(NC(=O)CN2C(=O)c3ccccc3Sc3ccc(C(=O)N4CCOCC4)cc32)c1,2%
O=C1CCN(C2CCCC2)CCCC(c2nc(-c3cccnc3)no2)CCN1 (stereo not given),0.71µM*
COc1ccc(CC(=O)N2C[C@@H](CO)[C@H](c3ccccn3)C2)cc1OC,7%
O[C@H]1CC[C@@H](Cc2cc(COc3ccccc3)on2)O[C@@H]1CNCc1cccc(Cl)c1,1.3µM*
CO[C@@H]1COCC[C@H]1NC(=O)c1ncc[nH]c1=O,-8%
